Reference: PubChem BioAssay (NCATS)
Where “and” joins values, the source holds several entries; their conditions need not be identical. Equal entries are not always repeated. Records with an inconclusive call do not appear. Calls of active or inactive are those of the source. Calls come from the whole dose curve; as a rule, active = well fitted curve in the direction sought with a large enough effect; inconclusive = small, poorly fitted or top-dose-only effect, or another doubt; inactive = no such curve, though single readings can be large; an effect the other way counts as inactive or inconclusive.

Assays:
[1] = target: Cellular tumor antigen p53 (Homo sapiens) (UniProt P04637); assay: Primary qHTS for small molecule compounds that upregulate eGFP-tagged delta133p53alpha (in N-terminal) cells. (AID 2060322); conditions: NCI-H358 eGFP-delta133p53alpha fluorescence, 24 h; activation: hits give high values; note: nearly all actives have a fitted effect of over 75% in size; note: potency is the fitted concentration of half-maximal effect;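 for activation: 0% = DMSO vehicle and 100% = reference activator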
Cellular tumor antigen p53 (Homo sapiens), sequence (P04637 whole entry, looked up): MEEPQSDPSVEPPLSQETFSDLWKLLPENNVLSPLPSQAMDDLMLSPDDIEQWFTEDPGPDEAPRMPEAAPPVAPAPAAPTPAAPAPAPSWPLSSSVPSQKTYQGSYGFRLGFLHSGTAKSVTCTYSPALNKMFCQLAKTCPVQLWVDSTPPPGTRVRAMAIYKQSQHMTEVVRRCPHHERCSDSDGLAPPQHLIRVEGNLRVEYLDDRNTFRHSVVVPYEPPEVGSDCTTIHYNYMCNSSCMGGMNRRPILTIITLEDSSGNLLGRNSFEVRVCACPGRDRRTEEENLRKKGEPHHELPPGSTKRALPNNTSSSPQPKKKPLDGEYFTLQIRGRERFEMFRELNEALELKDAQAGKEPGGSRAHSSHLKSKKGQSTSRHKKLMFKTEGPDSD
Procedure, shortened: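 NCI-H358 cells pre-induced 24 h with 10 ng/ml doxycycline to express N-terminal eGFP-delta133p53alpha, then dosed 24 h at 37C without doxycycline; fixed, Hoechst-stained, GFP intensity by laser scanning cytometry, normalized to DMSO (0%) and 57.5 uM 5-azacytidine (100%).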

[2] = target: Aldehyde dehydrogenase, mitochondrial (Homo sapiens) (UniProt P05091); assay: qHTS for Inhibitors of the Aldehyde Dehydrogenase Family (ALDH2) Primary screen (AID 2061308); conditions: ALDH2 enzyme inhibition qHTS, 1536-well; series mostly up to 56 µM;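 note: plate controls were vehicle for no effect and reference inhibitor for full effect; nearly all actives have a fitted effect of over 55% in size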
[3] = target: Retinaldehyde dehydrogenase 3 (Homo sapiens) (UniProt P47895); assay: qHTS for Inhibitors of the Aldehyde Dehydrogenase Family (ALDH1A3) Primary screen (AID 2061315); conditions: ALDH inhibition qHTS; series mostly up to 56 µM;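 note: plate controls were DMSO vehicle for no effect and reference inhibitor for full effect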
[4] = BET inhibitor-based combinations targeting novel dependencies in MECOM-rearranged (r) AML: SET-2 cell line (AID 2202231); conditions: SET-2 AML cells viability, CellTiter-Glo luminescence, 48 h; viability: hits give low values, concentration not given here; note: nearly all actives have a fitted effect of over 35% in size; note: potency is the fitted concentration of half-maximal effect;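 for viability: plate controls were DMSO treated cells for no effect and wells without cells for full effect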
Procedure, shortened: (§1)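 A 48 hr incubation preceded viability reading by CellTiter-Glo, with 15 min room-temperature development. Dose series had 11 points; normalization used DMSO and empty wells; AUC was computed and mean-centered per line as Z-AUC.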

[5] = BET inhibitor-based combinations targeting novel dependencies in MECOM-rearranged (r) AML: OCI-AML3 cell line (AID 2202232); conditions: CellTiter-Glo luminescence, 48 h; Potency: OCI-AML3 viability; series mostly up to 46 µM; note: nearly all actives have a fitted effect of over 35% in size; note: potency is the fitted concentration of half-maximal effect
Procedure, shortened: as §1

[6] = BET inhibitor-based combinations targeting novel dependencies in MECOM-rearranged (r) AML: HNT-34 cell line (AID 2202234); conditions: HNT-34 AML viability, CellTiter-Glo luminescence, 48 h; series mostly up to 46 µM; note: nearly all actives have a fitted effect of over 35% in size; note: potency is the fitted concentration of half-maximal effect
Procedure, shortened: (§2)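 Each compound is tested in an 11-point concentration series against 500 seeded cells/well for 48 hr. The luminescent viability signal is normalized to DMSO and blank wells, then reduced to AUC and a cell-line-centred Z-AUC.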

[7] = BET inhibitor-based combinations targeting novel dependencies in MECOM-rearranged (r) AML: UCSD-AML1 cell line (AID 2202235); conditions: UCSD-AML1 AML cells viability, CellTiter-Glo, 48 h; series mostly up to 46 µM; note: nearly all actives have a fitted effect of over 40% in size; note: potency is the fitted concentration of half-maximal effect
Procedure, shortened: as §2

[8] = BET inhibitor-based combinations targeting novel dependencies in MECOM-rearranged (r) AML: AML-191 cell line (AID 2202236; note: nearly all actives have a fitted effect of over 35% in size; note: potency is the fitted concentration of half-maximal effect); conditions: AML-191 viability, CellTiter-Glo luminescence, 48 h; series mostly up to 46 µM
Procedure, shortened: as §1

[9] = BET inhibitor-based combinations targeting novel dependencies in MECOM-rearranged (r) AML: AML-194 cell line (AID 2202237; note: nearly all actives have a fitted effect of over 40% in size; note: potency is the fitted concentration of half-maximal effect); conditions: AML-194 (MECOM-r AML) viability, CellTiter-Glo, 48 h; series mostly up to 46 µM
Procedure, shortened: as §1

[10] = BET inhibitor-based combinations targeting novel dependencies in MECOM-rearranged (r) AML: MV-4-11 cell line (AID 2202233); conditions: MV-4-11 AML viability, CellTiter-Glo luminescence, 48 h; series mostly up to 46 µM; note: potency is the fitted concentration of half-maximal effect; nearly all actives have a fitted effect of over 45% in size
Procedure, shortened: as §2

CC1CCN(c2cc(N3CCN(C)CC3)ccc2NC(=O)c2cc(C#N)c[nH]2)CC1
active: Potency [5] 20900 nM | Potency [6] 26300 nM | Potency [7] 20900 nM | Potency [8] 20900 nM | Potency [9] 23500 nM
inactive: activation [1] 4.19% and 20.5% | Potency [2] | Potency [3] | viability [4] 116%

COc1cc(C(=O)N2CCC(N3CCN(C)CC3)CC2)ccc1Nc1ncc2c(n1)N(C)c1ccccc1C(=O)N2C
active: Potency [4] 6610 nM | Potency [5] 2350 nM | Potency [10] 1480 nM | Potency [7] 4680 nM | Potency [9] 16600 nM
inactive: activation [1] -6.3% and 0.893% | Potency [2] | Potency [3]

O=C([C@@H](Cc1cccc(C(F)(F)F)c1)NS(=O)(=O)c1cc(F)c2c(c1)CCNC2)N1CCCC1
inactive: activation [1] -6.33% | Potency [2] | Potency [3] | viability [4] 107% | Potency [8] | Potency [9]
active: Potency [5] 11800 nM | Potency [10] 20900 nM

COc1cc(OC)c(/C=C/S(=O)(=O)Cc2ccc(OC)c(NCC(=O)O)c2)c(OC)c1
inactive: activation [1] 17.9% | Potency [2] | Potency [3]
active: Potency [4] 296 nM | Potency [5] 209 nM | Potency [6] 166 nM | Potency [8] 235 nM | Potency [9] 263 nM

CC(C)(C)C(=O)Oc1ccc2c(c1)nc(NC(=O)c1cccc([N+](=O)[O-])c1)n2CCCO
inactive: activation [1] 12% | Potency [2] | Potency [3] | viability [4] 111% | Potency [5] | Potency [7] | Potency [9]
active: Potency [10] 2950 nM

CNC(=O)c1ccc2cc(C3(O)CCn4cncc43)ccc2c1 (stereo unspecified)
inactive: activation [1] -1.49% and -0.893% | Potency [2] | Potency [3] | viability [4] 115% | Potency [5] | Potency [6] | Potency [7] | Potency [8]

CCC(C)n1ncn(-c2ccc(N3CCN(c4ccc(OC[C@H]5CO[C@](Cn6cncn6)(c6ccc(Cl)cc6Cl)O5)cc4)CC3)cc2)c1=O (stereo partly specified)
inactive: activation [1] 10% and -7.18% and -11.6% | Potency [2] | Potency [3] | viability [4] 101% | Potency [6] | Potency [7] | Potency [9]
active: Potency [5] 6450 nM | Potency [8] 7230 nM

O=C(Cc1ccc(-c2ccc(OCCN3CCOCC3)cc2)cn1)NCc1ccccc1
active: Potency [4] 166 nM | Potency [5] 105 nM | Potency [10] 118 nM | Potency [7] 118 nM | Potency [8] 93.4 nM | Potency [9] 93.4 nM
inactive: activation [1] 20.5% | Potency [2] | Potency [3]

COc1cc(C(=O)NC2CCN(C)CC2)c(F)cc1Nc1ncc2c(n1)N(C1CCCC1)CC(F)(F)C(=O)N2C
active: Potency [4] 93.4 nM | Potency [5] 46.8 nM | Potency [6] 105 nM | Potency [7] 105 nM | Potency [8] 118 nM | Potency [9] 83.3 nM
inactive: activation [1] 17% | Potency [2] | Potency [3]

CC[C@@H]1C(=O)N(C)c2cnc(Nc3ccc(C(=O)NC4CCC(N5CCN(CC6CC6)CC5)CC4)cc3OC)nc2N1C(C)C (stereo partly specified)
active: Potency [4] 148 nM | Potency [5] 59 nM | Potency [10] 118 nM | Potency [7] 166 nM | Potency [8] 166 nM | Potency [9] 93.4 nM
inactive: activation [1] -21.7% | Potency [2] | Potency [3]

COc1cc(CNC(=O)CCCC/C=C/C(C)C)ccc1O
active: Potency [4] 14800 nM | Potency [6] 6610 nM | Potency [9] 10500 nM
inactive: activation [1] -7.14% | Potency [2] | Potency [3] | Potency [5]

N#C[C@@H]1C[C@@H]2C[C@@H]2N1C(=O)[C@@H](N)C12CC3CC(CC(O)(C3)C1)C2
active: Potency [9] 14800 nM
inactive: activation [1] -3% | Potency [2] | Potency [3] | viability [4] 110% | Potency [5] | Potency [6]

CC(C)c1cnn2c(NCc3ccccc3)cc(N[C@@H](CO)[C@H](O)CO)nc12
inactive: Potency [2] | Potency [3]
active: Potency [1] 544 nM and 1.51 µM | Potency [4] 296 nM | Potency [5] 468 nM | Potency [6] 296 nM | Potency [7] 372 nM | Potency [8] 296 nM | Potency [9] 372 nM

CCN1CCN(Cc2ccc(Nc3ncc(F)c(-c4cc(F)c5nc(C)n(C(C)C)c5c4)n3)nc2)CC1
active: Potency [1] 12 µM | Potency [4] 5900 nM | Potency [5] 23500 nM | Potency [7] 662 nM | Potency [8] 2950 nM | Potency [9] 2090 nM
inactive: Potency [2] | Potency [3]

CC[C@H](NC(=O)[C@H](CS(=O)(=O)CC1CC1)N[C@@H](c1ccc(F)cc1)C(F)(F)F)C(=O)C(=O)NC1CC1
inactive: activation [1] 21.7% | Potency [2] | Potency [3] | viability [4] 112% | Potency [5] | Potency [6] | Potency [7] | Potency [8] | Potency [9]

CC(C)S(=O)(=O)c1ccc2nccc(Nc3ccc4scnc4c3)c2c1
active: Potency [6] 10500 nM
inactive: activation [1] -14.3% | Potency [2] | Potency [3] | viability [4] 95.8% | Potency [5] | Potency [8] | Potency [9]

CC#CC(=O)N1CCC[C@H]1c1nc(-c2ccc(C(=O)Nc3ccccn3)cc2)c2c(N)nccn12
inactive: activation [1] 15.7% | Potency [2] | Potency [3] | viability [4] 96.5% | Potency [5] | Potency [6] | Potency [7] | Potency [9]
